D2 antag – antagonizes the human D2 dopamine receptor; HEK293 TREx D2 cells, calcium flux, dopamine EC80; inhibition, % at 10 µM; actives 2% (n = 340,000); in the data active = inhibition above about 30%; inactive = below that, where a call was filed
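Dopamine at EC80 is the agonist stimulus; test compounds precede it by 180 s. Calcium flux read kinetically in a force-coupled, inducible HEK293 T-REx D2 cell line.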
D2 ag-1 – human D2 receptor agonism in beta-arrestin assay; P14416; DiscoveRx PathHunter D2 beta-arrestin, luminescence, 90 min; 100% = 57 uM dopamine signal; activation, % (no concentration beside the values); actives 0.084% (n = 360,000); in the data active = activation above about 40%; inconclusive = between about 15% and that limit
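DiscoveRx PathHunter D2 beta-arrestin cells (2,100/well) attached overnight, then compound-stimulated 90 min at 37 C in HBSS/10 mM HEPES/0.1% Tween-20 buffer; beta-galactosidase complementation read by luminescence after 1 h at ambient temperature. Dopamine 57 uM final (EC100) as control.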
D2 PAM-1 – positive allosteric modulators of human D2 dopamine receptor; P14416; HEK293 T-REx D2, calcium flux, EC20 dopamine potentiation; potentiation, % at 10 µM; actives 0.34% (n = 340,000); AID 485347;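 active = potentiation over 3 SD above the plate norm, cut at about 30% in these data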
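Potentiation of an EC20 dopamine calcium response is measured in a force-coupled, tetracycline-inducible Hek293 Trex D2 line. Compound-only kinetic reads over 180 s flag agonists before dopamine addition.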
D2 ag-2 – agonists of human D2 dopamine receptor | P14416 | activation, % at 2 µM | AID 485358 | actives 0.53% (n = 340,000) | HEK293 T-REx D2 cells, calcium flux agonist mode;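 active = activation over 3 SD above normal in the single-dose calcium agonist read, cut at about 30% in these data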
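Agonism is scored from calcium flux in a force-coupled, inducible HEK293 cell line expressing D2, read kinetically for 180 s after compound addition against dopamine controls.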
D2 PAM-2 – positive allosteric modulators of human D2 dopamine receptor. P14416. DiscoveRx D2 beta-arrestin cells, luminescence, 90 min; 100% = 57 uM dopamine signal. potentiation, % (test concentration not listed). actives 0.23% (n = 360,000); in the data active = potentiation above about 50%; inconclusive = mostly about 30% to 49%
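PathHunter D2 cells, attached overnight at 37 deg C, received compound in DMSO plus dopamine at EC20 (50 nM final) for 90 min at 37 deg C. Beta-arrestin recruitment was read as luminescence after 1 h with detection reagent at ambient temperature.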
B2AR arrestin – recruits beta-arrestin to the human beta2-adrenergic receptor; actives 0.02% (n = 330,000); beta-arrestin recruitment to beta2AR, cell-based reporter; Potency, µM (titrated, usually from 46.1 µM), actives largely listed as activators; active = well fitted activation curve with a large enough effect; inconclusive = small, poorly fitted or top-dose-only effect; note: nearly all actives have a fitted effect of over 65% in size
Target sequence (P07550 whole entry, looked up): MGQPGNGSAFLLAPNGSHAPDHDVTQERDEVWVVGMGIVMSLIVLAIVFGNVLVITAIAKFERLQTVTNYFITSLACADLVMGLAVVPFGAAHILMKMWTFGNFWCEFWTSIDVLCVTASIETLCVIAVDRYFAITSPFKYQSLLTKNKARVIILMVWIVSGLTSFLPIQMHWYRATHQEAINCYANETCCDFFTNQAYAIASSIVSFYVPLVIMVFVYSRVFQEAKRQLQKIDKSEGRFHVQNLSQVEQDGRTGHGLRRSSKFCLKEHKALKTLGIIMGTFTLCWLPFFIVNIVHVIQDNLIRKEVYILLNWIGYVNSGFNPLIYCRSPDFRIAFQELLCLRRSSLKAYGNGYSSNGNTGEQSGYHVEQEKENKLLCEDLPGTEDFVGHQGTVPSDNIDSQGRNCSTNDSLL
A number is an active result; 0 = inactive; ? = inconclusive; - = not tested or not shown. The list is not random: actives were taken first. Their share in the collection is about 2.4%.

SMILES	D2 antag	D2 ag-1	D2 PAM-1	D2 ag-2	D2 PAM-2	B2AR arrestin
COc1cccc(N(C(C)=O)c2nc(C)cc(C)c2C#N)c1	36	0	-	0	0	0
Clc1ccc2c(c1)C(N1CCNCC1)Cc1ccccc1S2 (stereo not drawn)	99	0	0	0	0	0
COc1ccc(NC(=O)CSc2ccc(-c3ccccn3)nn2)cc1OC	0	54.3	0	0	?	0
O=C(Nc1ccc(C(=O)N2CCOCC2)cc1)c1ccccc1	-	0	-	-	0	-
COc1ccc(NS(=O)(=O)c2cc(C)ccc2OC)cc1OC	-	0	-	-	0	0
CCOC(=O)C1CCCN(C(=O)CSc2ccc(NC(C)=O)cc2)C1 (stereo not drawn)	0	?	0	34	0	0
COc1cc(NC(=O)NCC2CCN(Cc3ccccc3Cl)CC2)cc(OC)c1OC	0	0	0	0	0	0
OC1(c2ccc(Cl)cc2)CCN(Cc2cn[nH]c2-c2ccc(F)cc2)CC1	56.4	0	0	0	0	0
CCOc1ccc(NC(=O)C2CC(=O)NC(N3CCc4ccccc43)=N2)cc1 (stereo not drawn)	0	0	0	0	0	0
CCN(CC)CCNC(=O)C1c2cc(OC)c(OC)cc2C(=O)N(C)C1c1cccs1 (stereo not drawn)	35	0	-	0	0	0
Cc1ccc(C)c(C(=O)COC(=O)c2ccccc2N2C(=O)C3C4CCC(C4)C3C2=O)c1 (stereo not drawn)	0	0	41	0	0	0
O=[N+]([O-])c1cccc(CN2CCC(Cc3ccccc3)CC2)c1	0	0	0	0	0	0
Cc1ccc(C)c(NC(=O)COC(=O)c2cccc3c2C(=O)c2ccccc2C3=O)c1	0	?	0	0	54	0
O=C(CCn1c(=O)sc2ccccc21)NCCC1=CCCCC1	37	0	0	0	0	0
COc1cc(NC(=O)c2ccc3c(SCC(=O)O)c4c(nc3c2)CCCC4)cc(OC)c1OC	0	0	0	0	0	0
O=C1CSC(c2ccccc2)N1CC12CC3CC(CC(O)(C3)C1)C2 (stereo not drawn)	37	0	0	0	0	0
O=C(Nc1ccc(Cl)cc1)NC1CCCC1Cc1ccco1 (stereo not drawn)	53	0	0	0	0	0
CCOc1cc(-c2noc(N)c2C#N)cc(OCC)c1OCC	0	40.8	0	0	130.3	0
Cc1cccc2sc(NNC(=O)C3COc4ccccc4O3)nc12 (stereo not drawn)	0	0	0	0	0	0
O=[N+]([O-])c1cccc(S(=O)(=O)NCCc2ccccc2)c1	0	0	0	0	0	0
OC1CCCCC1Sc1nc2ccccc2s1 (stereo not drawn)	40.1	0	0	0	0	0
CC(=O)C1C(=O)c2c(cccc2[N+](=O)[O-])C1=Nc1cccc(Cl)c1 (stereo not drawn)	0	0	0	0	0	0
COc1ccc(CCN(Cc2cc3cccc(C)c3[nH]c2=O)C(=O)NC2CCCCC2)cc1OC	31	0	0	0	0	0
Cc1cc(C)nc(SCC(=O)N2CCc3ccccc32)n1	-	0	-	-	0	-
CC(OC(=O)/C=C/c1ccccc1)C(=O)N1CCc2ccccc21 (stereo not drawn)	30	0	0	-	0	0
SMILES	D2 antag	D2 ag-1	D2 PAM-1	D2 ag-2	D2 PAM-2	B2AR arrestin
COc1ccc(C2=NN(C(=O)CSc3ncccn3)C(c3ccc(OC)cc3)C2)cc1 (stereo not drawn)	0	0	0	0	0	0
Cn1cc(CC(=O)NCCCN2CCOCC2)c2ccccc21	0	0	0	0	0	0
Cc1nc2ccc(NC(=O)c3ccc(Cl)c([N+](=O)[O-])c3)cc2s1	0	0	0	0	0	0
O=C(N/N=C/c1cccc(Br)c1)C1CC(=O)N(c2ccccc2)C1 (stereo not drawn)	35.4	0	0	0	0	0
CC(=O)c1c(C)[nH]c(C(=O)Nc2nc(-c3ccc(Cl)cc3)cs2)c1C	0	0	0	0	0	0
Cc1cccc(C)c1NC(=O)N1C2CCCC1CC(NC(=O)C(C)(C)C)C2 (stereo not drawn)	37.5	0	0	0	0	0
COc1ccc(Nc2nnc(C)c3ccccc23)cc1C(N)=O	0	0	0	0	0	0
COc1ccccc1C1CCN(Cc2ccccc2)CC1	83	0	0	32	0	0
CC1CN(C(=O)CCC(=O)N2CCN(c3cccc(C(F)(F)F)c3)CC2)c2ccccc2O1 (stereo not drawn)	40.7	0	30.1	0	0	0
CCOC(=O)NN1C(=O)c2ccccc2NC1c1ccccn1 (stereo not drawn)	37.7	0	-	0	0	0
O=C(N/N=C/c1ccccc1[N+](=O)[O-])c1cccs1	0	0	0	0	0	0
COc1cccc(OC)c1C(=O)OCC(=O)N1CC(C)CC(C)C1 (stereo not drawn)	32	0	0	0	0	0
Brc1cccc(CN2CCCCCC2)c1	0	0	0	0	0	0
CC1=C(C(=O)N(C(C)C)C(C)C)CC(CC(=O)NC(c2ccccc2)c2ccccc2)C(=O)N1Cc1ccc(F)cc1 (stereo not drawn)	-	0	-	-	0	-
COCC(C)NC(=O)CSc1nnc(-c2cccc(S(=O)(=O)N3CCCCC3)c2)o1 (stereo not drawn)	0	0	0	0	0	0
COc1ccc(C=NNc2nc3ccccc3s2)cc1	-	0	-	-	0	-
O=c1cc(-c2ccc([N+](=O)[O-])cc2)nc2cc(-c3ccc(Cl)cc3)[nH]n12	35.5	-	0	0	-	0
O=C(c1c[nH]c2ccccc12)N1CCOCC1	0	0	0	0	0	0
Cc1cc(OCC(=O)O/N=C(\N)c2ccccc2)ccc1Br	0	0	0	30	0	0
Clc1ccccc1OCCN1CCCCC1	44	0	0	0	0	0
O=C(NC(=S)Nc1ccc(S(=O)(=O)Nc2nccs2)cc1)C1CC1	0	0	0	0	0	0
Cc1ccc(C)c(-n2nnc(-c3nc(-c4ccccc4C)no3)c2C)c1	-	-	0	-	-	-
COc1ccccc1CNC(=O)COC(=O)C1CCN(S(=O)(=O)c2ccc(C)c(C)c2)CC1	0	0	30	0	0	0
Cc1[nH]n2c(=O)c3c(nc2c1-c1ccccc1)CCCC3	0	0	0	0	0	0
Cc1cc(C)c2sc(NNC(=O)C3COc4ccccc4O3)nc2c1 (stereo not drawn)	33	0	0	0	0	0
CCCCNC(=O)c1sc(=S)n2c1[nH]c(=O)c1ccccc12	33	0	0	0	0	0
COc1ccccc1CNC(=O)C1CCCN(S(=O)(=O)c2c(C)[nH]c(=O)[nH]c2=O)C1 (stereo not drawn)	0	0	0	0	0	0
COc1ccccc1CNC(=O)c1cc(S(=O)(=O)N2CCCCCC2)cn1C	-	-	0	0	-	-
CC(=O)Nc1cccc(C(=O)OCC(=O)c2ccccc2Cl)c1	41	0	0	0	0	0

Source: PubChem (National Center for Advancing Translational Sciences (NCATS))
